PubChem BioAssay (NCATS)
Where “and” joins values, the source holds several entries; their conditions need not be identical. Equal entries are not always repeated. Results filed as inconclusive are left out. Calls of active or inactive are those of the source. Unless noted, calls come from the whole dose curve; as a rule, active = well fitted curve in the direction sought with a large enough effect; inconclusive = small, poorly fitted or top-dose-only effect, or another doubt; inactive = no such curve, though single readings can be large; an effect the other way counts as inactive or inconclusive.

Experiments:
[1] = qHTS for Inhibitors of Plasmodium falciparum (DD2) proliferation (AID 504314);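 note: parasite DNA measured by SYBR Green fluorescence after red cell lysis; plate controls were DMSO vehicle for no effect and artemisinin wells for full effect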
Procedure, shortened: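 Erythrocytes infected with P. falciparum Dd2 (0.3% parasitemia, 2.5% hematocrit) exposed to compound 72 h at 37C, 5% CO2. Parasite DNA quantified by SYBR Green fluorescence after saponin/Triton lysis overnight; normalized to 0.29 uM artemisinin and DMSO.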

[2] = qHTS for Inhibitors of Plasmodium falciparum (GB4) proliferation (AID 504315);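 note: 0% = DMSO vehicle and -100% = 0.29 µM artemisinin control; nearly all actives have a fitted effect of over 50% in size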
Procedure, shortened: (§1)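 Erythrocytes infected with P. falciparum line (0.3% parasitemia, 2.5% hematocrit final) incubated with compounds 72 h at 37 °C, 5% CO2; SYBR Green lysis buffer added, fluorescence read next day. Normalized to 0.29 uM artemisinin and DMSO.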

[3] = qHTS for Inhibitors of Plasmodium falciparum (7G8) proliferation (AID 504316);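 note: series mostly up to about 6.7 µM; 0% = DMSO vehicle and -100% = 0.29 µM artemisinin full kill; nearly all actives have a fitted effect of over 65% in size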
Procedure, shortened: as §1

[4] = qHTS for Inhibitors of Plasmodium falciparum (HB3) proliferation (AID 504318);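 note: 0% = DMSO vehicle and -100% = artemisinin control; nearly all actives have a fitted effect of over 60% in size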
Procedure, shortened: as §1

[5] = qHTS for Inhibitors of Plasmodium falciparum (CP250) proliferation (AID 504320);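 note: plate controls were DMSO vehicle for no effect and 0.29 µM artemisinin control for full effect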
Procedure, shortened: as §1

[6] = target: Atrial natriuretic peptide receptor 1 (Homo sapiens) (UniProt P16066); assay: Natriuretic polypeptide receptor (hNpr1) antagonism - Pilot CMLD screen (AID 1347052; calls by dose curve;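 note: HEK293 cells with hNpr1 stimulated by hNppA peptide at 0.1 nM; cGMP level read as GloSensor luciferase luminescence after agonist stimulation; series mostly up to about 9.2 µM; % is set by controls: 0 for no effect and ±100 for the full control effect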)
Sequence of Atrial natriuretic peptide receptor 1 (Homo sapiens) (P16066 whole entry, looked up): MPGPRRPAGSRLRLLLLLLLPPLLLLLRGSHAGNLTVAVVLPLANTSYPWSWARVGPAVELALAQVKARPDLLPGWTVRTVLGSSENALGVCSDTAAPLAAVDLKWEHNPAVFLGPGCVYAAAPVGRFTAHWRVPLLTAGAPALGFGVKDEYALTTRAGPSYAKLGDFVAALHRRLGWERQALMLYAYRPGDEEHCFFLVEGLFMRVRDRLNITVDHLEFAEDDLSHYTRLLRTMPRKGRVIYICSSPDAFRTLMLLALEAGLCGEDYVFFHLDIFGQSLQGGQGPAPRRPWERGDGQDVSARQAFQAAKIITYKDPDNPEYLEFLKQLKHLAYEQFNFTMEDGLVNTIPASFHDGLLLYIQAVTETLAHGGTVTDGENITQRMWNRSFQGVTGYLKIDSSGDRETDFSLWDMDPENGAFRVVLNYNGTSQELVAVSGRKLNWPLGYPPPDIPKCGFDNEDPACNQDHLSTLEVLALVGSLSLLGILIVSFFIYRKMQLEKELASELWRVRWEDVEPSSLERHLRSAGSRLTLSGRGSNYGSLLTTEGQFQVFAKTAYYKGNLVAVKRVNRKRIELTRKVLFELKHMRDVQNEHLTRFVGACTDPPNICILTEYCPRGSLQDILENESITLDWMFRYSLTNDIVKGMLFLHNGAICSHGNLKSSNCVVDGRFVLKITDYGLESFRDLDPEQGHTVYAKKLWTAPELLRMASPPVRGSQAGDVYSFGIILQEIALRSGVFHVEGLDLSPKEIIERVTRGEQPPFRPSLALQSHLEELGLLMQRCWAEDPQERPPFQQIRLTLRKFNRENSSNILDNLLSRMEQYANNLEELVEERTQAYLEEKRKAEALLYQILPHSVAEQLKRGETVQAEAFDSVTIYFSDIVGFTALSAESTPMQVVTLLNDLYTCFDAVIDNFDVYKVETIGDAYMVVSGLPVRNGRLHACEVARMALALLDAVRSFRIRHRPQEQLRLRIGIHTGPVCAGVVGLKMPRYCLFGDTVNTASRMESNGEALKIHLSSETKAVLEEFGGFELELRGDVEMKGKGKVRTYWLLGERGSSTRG

CN1c2ccccc2[C@@]2(O)C(=O)[C@@]1(C)[C@@H]1CCC=C[C@H]12
inactive: Potency [1] | Potency [2] | Potency [3] | Potency [4] | Potency [5] | Potency [6]

C=CCOC(=O)N[C@H](c1ccccc1)C(C(C)=O)C(C)=O
inactive: Potency [1] | Potency [2] | Potency [3] | Potency [4] | Potency [5] | Potency [6]

C=CC1=C2C=C(C3CC3)N(CC3CC3)C=C2C(=O)C(C)(OC(=O)c2ccco2)C1=O (stereo unspecified)
inactive: Potency [1] | Potency [2] | Potency [3] | Potency [4] | Potency [5] | Potency [6]

CCCCc1nc2c(c3c1C[C@H](C)OC3)CN(S(=O)(=O)c1ccc(NC(C)=O)cc1)CC2
inactive: Potency [1] | Potency [2] | Potency [3] | Potency [4] | Potency [5] | Potency [6]

O=C(NN=C1C[C@@H](O)[C@H](O)[C@H]2[C@@H]3C(=O)N(C[C@@H]4CCCO4)C(=O)[C@@H]3CC[C@@H]12)OCc1ccccc1
inactive: Potency [1] | Potency [2] | Potency [3] | Potency [4] | Potency [5] | Potency [6]

CCOC(=O)[C@@]1([C@@H](NC(=O)OC)c2ccccc2)CCCC1=O
inactive: Potency [1] | Potency [2] | Potency [3] | Potency [4] | Potency [5] | Potency [6]

O=C1CCCC(C(C(=O)OCc2ccccc2)C(=O)OCc2ccccc2)C1 (stereo unspecified)
inactive: Potency [1] | Potency [2] | Potency [3] | Potency [4] | Potency [5] | Potency [6]

COC(=O)C[C@H]1c2ccccc2[C@@H]2C(=C[C@@H](C)[C@H]3C(=O)N(O)C(=O)[C@H]32)N1C(=O)OC
inactive: Potency [1] | Potency [2] | Potency [3] | Potency [4] | Potency [5] | Potency [6]

CCN1C(=NCc2ccccc2)N[C@@H](CCc2ccccc2)[C@H](C(=O)OC)[C@H]1C
inactive: Potency [1] | Potency [2] | Potency [3] | Potency [4] | Potency [5] | Potency [6]

COCC=CC1=CC2=CC(=O)C(C)(OC(=O)c3cnc4ccccc4n3)C(=O)C2=CN1CCCCO (stereo unspecified)
inactive: Potency [1] | Potency [2] | Potency [3] | Potency [4] | Potency [5] | Potency [6]

COC(=O)[C@@H](NC(=O)O[C@@H]1C(=O)c2cc(Br)ccc2O[C@H]1c1cccc(OC)c1)C(C)C
inactive: Potency [1] | Potency [2] | Potency [3] | Potency [4] | Potency [5] | Potency [6]

CC(=O)N1C(=O)NC(C)=C(C#N)C1c1ccccc1 (stereo unspecified)
inactive: Potency [1] | Potency [2] | Potency [3] | Potency [4] | Potency [5] | Potency [6]

COc1ccc(NC(=O)N2CCc3nc(-c4ccccc4)c4c(c3C2)CO[C@@H](C)C4)cc1
inactive: Potency [1] | Potency [2] | Potency [3] | Potency [4] | Potency [5] | Potency [6]

N#CCCn1cnc2c1NC=NC2Cl (stereo unspecified)
inactive: Potency [1] | Potency [2] | Potency [3] | Potency [4] | Potency [5] | Potency [6]

CC(C)[C@@H](OCc1ccccc1)[C@H](C)C=NO[C@H](C)c1cn([C@@H]2COC[C@@H]2O)nn1
inactive: Potency [1] | Potency [2] | Potency [3] | Potency [4] | Potency [5] | Potency [6]

COC(=O)C(C(C)=O)[C@@H](NC(=O)OC(C)(C)C)c1ccccc1 (stereo partly specified)
inactive: Potency [1] | Potency [2] | Potency [3] | Potency [4] | Potency [5] | Potency [6]

COC(=O)N1C(C)=Cc2ccccc2C1CC(C)=O (stereo unspecified)
inactive: activity, negative = inhibition [1] -3.47% [at 1.12 µM] and -2.49% [at 1.12 µM] | Potency [2] | Potency [3] | Potency [4] | Potency [5] | Potency [6]

C=CCOC(=O)C(C(C)=O)[C@@H](NC(=O)OC)c1ccc(F)cc1 (stereo partly specified)
inactive: Potency [1] | Potency [2] | Potency [3] | Potency [4] | Potency [5] | Potency [6]

CC=COC(=O)N[C@@H](c1ccccc1)[C@]1(C(=O)OC)CCCC1=O
inactive: Potency [1] | Potency [2] | Potency [3] | Potency [4] | Potency [5] | Potency [6]

COc1cccc([C@@H]2[C@@H](C)CC[C@@H]3C(=O)NC[C@H](O)CN32)c1
inactive: Potency [1] | Potency [2] | Potency [3] | Potency [4] | Potency [5] | Potency [6]

O=C1[C@@H]2[C@H]3[C@H](O)[C@H](O)CC(=NOC[C@@H](O)COCc4ccco4)[C@H]3CC[C@H]2C(=O)N1c1ccc(F)cc1F
inactive: Potency [1] | Potency [2] | Potency [3] | Potency [4] | Potency [5] | Potency [6]

C=CCOC(=O)C(C(C)=O)[C@@H](NC(=O)OC)c1cccs1 (stereo partly specified)
inactive: Potency [1] | Potency [2] | Potency [3] | Potency [4] | Potency [5] | Potency [6]

O=P1(O)Oc2c(c(-c3ccccc3)cc3ccccc23)-c2c(-c3ccccc3)cc3ccccc3c2O1
inactive: Potency [1] | Potency [2] | Potency [3] | Potency [4] | Potency [5] | Potency [6]

COC(=O)N[C@@H](CCc1ccccc1)[C@]1(C(C)=O)CCCC1=O
inactive: Potency [1] | Potency [2] | Potency [3] | Potency [4] | Potency [5] | Potency [6]

COC1=CC2C(=O)C(C(c3ccccc3)C2C)C1(C)O (stereo unspecified)
inactive: Potency [1] | Potency [2] | Potency [3] | Potency [4] | Potency [5] | Potency [6]

CCCCC1=CC2=C(c3ccco3)C(=O)C(C)(OC(=O)c3ccc(OC)cc3)C(=O)C2=CN1CCCOC(C)C (stereo unspecified)
inactive: Potency [1] | Potency [2] | Potency [3] | Potency [4] | Potency [5] | Potency [6]

COC(=O)[C@@]1(C=C2c3ccc(F)cc3[C@@H](OC)[C@@H]2C)[C@@H]2OCCC[C@@H]21
inactive: Potency [1] | Potency [2] | Potency [3] | Potency [4] | Potency [5] | Potency [6]

COc1cc2c(cc1OC)[C@@H]1O[C@](c3ccsc3)(C2)OC2=C1C(=O)OC1(CCCCC1)C2
inactive: Potency [1] | Potency [2] | Potency [3] | Potency [4] | Potency [5] | Potency [6]

COc1cccc([C@@H]2Oc3ccc(Br)cc3C[C@@H]2OC(=O)N[S+](=O)([O-])c2ccc(C)cc2)c1
inactive: Potency [1] | Potency [2] | Potency [3] | Potency [4] | Potency [5] | Potency [6]

COC(=O)C1=C(C(=O)OC)[C@@H]2N(C)c3ccccc3[C@@]23C[C@@H](C(=O)OC)N(C(=O)NC(C)(C)C)C3=N1
inactive: Potency [1] | Potency [2] | Potency [3] | Potency [4] | Potency [5] | Potency [6]

CC(=O)OC[C@H]1O[C@@H](ON=C(C)CCN2CCCCc3nc(C)c(C)cc32)[C@H](OC(C)=O)[C@@H](OC(C)=O)[C@H]1OC(C)=O
inactive: Potency [1] | Potency [2] | Potency [3] | Potency [4] | Potency [5] | Potency [6]

COC(=O)C1=C(C)N(Cc2ccccc2)C(=S)NC1c1ccc(Br)cc1 (stereo unspecified)
inactive: Potency [1] | Potency [2] | Potency [3] | Potency [4] | Potency [5] | Potency [6]

Cc1cc2c(c(=O)o1)[C@H]1O[C@](c3ccsc3)(Cc3ccccc31)O2
inactive: Potency [1] | Potency [2] | Potency [3] | Potency [4] | Potency [5] | Potency [6]

COC(=O)[C@H](Cc1ccccc1)NC(=O)O[C@H]1C(=O)c2ccc(OC)cc2O[C@@H]1c1ccc2c(c1)OCO2
inactive: Potency [1] | Potency [2] | Potency [3] | Potency [4] | Potency [5] | Potency [6]

CCOC(=O)CCN1C(=O)[C@@H]2[C@H]3[C@H](O)[C@H](O)CC(=NNC(=O)OCc4ccccc4)[C@H]3CC[C@H]2C1=O
inactive: Potency [1] | Potency [2] | Potency [3] | Potency [4] | Potency [5] | Potency [6]

COc1ccc([C@]23Cc4cc(OC)c(OC)cc4[C@H](O2)C2=C(CC4(CCCCC4)OC2=O)O3)cc1
inactive: Potency [1] | Potency [2] | Potency [3] | Potency [4] | Potency [5] | Potency [6]

COCCN1C=C2C(=O)C(C)(OC(=O)C3CCCC3)C(=O)C(c3ccccc3)=C2C=C1CCCC(=O)OC (stereo unspecified)
inactive: Potency [1] | Potency [2] | Potency [3] | Potency [4] | Potency [5] | Potency [6]

CCOC(=O)CN1C(=O)N[C@@H](CCc2ccccc2)[C@H](C(=O)OC)[C@H]1C
inactive: Potency [1] | Potency [2] | Potency [3] | Potency [4] | Potency [5] | Potency [6]

C=CCOC(=O)N[C@H](c1cccc(OC)c1)[C@H](C)C=CCC(=O)OC
inactive: Potency [1] | Potency [2] | Potency [3] | Potency [4] | Potency [5] | Potency [6]

C=CCOC(=O)N[C@H](C(C(=O)OC)=C(C)NCc1ccccc1)c1ccc2c(c1)OCO2
inactive: Potency [1] | Potency [2] | Potency [3] | Potency [4] | Potency [5] | Potency [6]

COC(=O)CC=C[C@@H](C)[C@@H](C=NO[C@H](C)c1cn([C@@H]2COC[C@@H]2O)nn1)N[S+](=O)([O-])c1ccc(C)cc1
inactive: Potency [1] | Potency [2] | Potency [3] | Potency [4] | Potency [5] | Potency [6]

Cc1cc(O)cc(O)c1C(=O)OC1(C)C(=O)C=C2C=C(C=CCO)OC=C2C1=O (stereo unspecified)
inactive: Potency [1] | Potency [2] | Potency [3] | Potency [4] | Potency [5] | Potency [6]

CC(C)=CCn1cnc2c1C(NOCc1ccccc1)=NCN2
inactive: Potency [1] | Potency [2] | Potency [3] | Potency [4] | Potency [5] | Potency [6]

CCN1C(=O)NC(c2cccs2)C(C(=O)OC)=C1C (stereo unspecified)
inactive: Potency [1] | Potency [2] | Potency [3] | Potency [4] | Potency [5] | Potency [6]

CC(=O)OC[C@H]1O[C@@H](ON=C2C[C@@H](O)[C@@H](O)[C@@H]3[C@H]4C(=O)N(Cc5ccccc5)C(=O)[C@@H]4CC[C@@H]23)[C@H](OC(C)=O)[C@@H](OC(C)=O)[C@H]1OC(C)=O
inactive: Potency [1] | Potency [2] | Potency [3] | Potency [4] | Potency [5] | Potency [6]

COC(=O)C1=C(C(=O)OC)[C@@H]2N(C)c3ccccc3[C@@]23C[C@@H](C(=O)OC)N(C(=O)c2ccc(Br)cc2)C3=N1
inactive: Potency [1] | Potency [2] | Potency [3] | Potency [4] | Potency [5] | Potency [6]

CC(C)CON=C1C[C@@H](O)[C@@H](O)[C@@H]2[C@H]3C(=O)N(c4ccc(F)cc4F)C(=O)[C@@H]3CC[C@H]12
inactive: Potency [1] | Potency [2] | Potency [3] | Potency [4] | Potency [5] | Potency [6]

CCN1C(=O)[C@@H]2[C@H]3[C@H](O)[C@H](O)CC(=NOCC[C@@H]4C=C[C@H](OC(C)=O)[C@@H](COC(C)=O)O4)[C@@H]3CC[C@H]2C1=O
inactive: Potency [1] | Potency [2] | Potency [3] | Potency [4] | Potency [5] | Potency [6]

CC=COC(=O)N[C@@H](c1ccccc1)[C@]1(C(=O)OCC)CCCC1=O
inactive: Potency [1] | Potency [2] | Potency [3] | Potency [4] | Potency [5] | Potency [6]

CCCCS(=O)(=O)N1C2=NC3=C(C(=O)N(CCOC)C3=O)C3N(C)c4ccccc4[C@]23C[C@H]1CO (stereo partly specified)
inactive: Potency [1] | Potency [2] | Potency [3] | Potency [4] | Potency [5] | Potency [6]

CSc1nnc2c(n1)C[C@H](c1ccccc1)[C@@H](C)[C@@H](C(=O)N1CCCC1)C2
inactive: Potency [1] | Potency [2] | Potency [3] | Potency [4] | Potency [5] | Potency [6]
